# Compounds without any hit were thinned out: in the full panel of roughly 83,000, 20% have a hit.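 Method: cells in 96-well plates; compound added at one concentration; 48 h incubation; percent growth measured; values under 10 scored active.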 A number with no mark means an inactive call. The source made the active and inactive calls.
# Legend:
# Experiment in all cases: NCI-60 one-dose screen, 48 h (100 = growth as untreated, 0 = no growth, -100 = all killed)
# Details in all cases: 10 µM unless noted
# T-47D breast = tested on: T-47D breast
# MDA-MB-435 melanoma = tested on: MDA-MB-435 melanoma
# SW-620 colon = tested on: SW-620 colon
# MCF7 breast = tested on: MCF7 breast
# HCT-116 colon = tested on: HCT-116 colon
# HCC-2998 colon = tested on: HCC-2998 colon
# KM12 colon = tested on: KM12 colon
# BT-549 breast = tested on: BT-549 breast
SMILES,growth (T-47D breast),growth (MDA-MB-435 melanoma),growth (SW-620 colon),growth (MCF7 breast),growth (HCT-116 colon),growth (HCC-2998 colon),growth (KM12 colon),growth (BT-549 breast)
CCOC(=O)c1c(NC(=O)c2ccc(C(F)(F)F)cc2)sc2c3c(ccc12)OCN(C)C3,4.14% (active),-16.8% (active),-52.4% (active),-61.7% (active),-75.8% (active),-13.8% (active),12.1%,
C#C[C@]1(O)CC[C@H]2[C@@H]3CC=C4c5sc(N6CCN(C)CC6)nc5CC[C@]4(C)[C@H]3CC[C@@]21C,85.7%,1.24% (active),19.6%,24.2%,-41% (active),81.2%,21.1%,
CCN1CCN(c2ccc(NC(=O)Nc3ccc4c(ccn4-c4ccnc(C(=O)NC)c4)c3)cc2C(F)(F)F)CC1,90.5%,70.4%,-56.2% (active),5.65% (active),58.6%,93.9%,36.4%,
O=C(CSc1cc[n+](CCCCO)c2ccccc12)n1ccc2ccccc21,96.6%,107%,99%,94.6%,99.6%,113%,96.9%,
CCNCCOc1ccc(/C(=C(/CC)c2ccc(Cl)cc2)c2ccc(OCCCN(C)C)cc2)cc1,-60.2% (active),-74.2% (active),-62.1% (active),-82.5% (active),-72.4% (active),-84.2% (active),-85.3% (active),
CC1=C(C)C(=O)C(Nc2ccc(C)c(C)c2)=C(Br)C1=O,41.6%,103%,,,34.7%,96.4%,99.8%,
O=C(/C=C/c1csc(Br)n1)NO,8.14% (active),5.36% (active),10.2%,,5.92% (active),29.2%,34.9%,
CCc1cc2c(cc1Cl)nc1c(=O)[nH]c(=O)nc-1n2CCOCC(C)(C)C,80.7%,33.5%,,58.2%,73.3%,84.1%,76.5%,
CCOC(=O)c1c(NC(=O)c2cccc(C(F)(F)F)c2)sc2c3c(ccc12)OCN(C)C3,-38.2% (active),-55.5% (active),-76.5% (active),-81.9% (active),-89.4% (active),-88.9% (active),-11.3% (active),
Fc1ccc2nc(-c3cnn4cccnc34)sc2c1,44.2%,108%,,26.7%,88.8%,,79.8%,
CCN(CC)CCOc1ccc(C(=C(c2ccccc2)C2CCCC2)c2ccc(OCCN(CC)CC)cc2)cc1,18.8%,-10% (active),33.5%,-57.3% (active),13.3%,-62.3% (active),-7.22% (active),
CCOC(=O)c1ccc(NC2=C(Cl)C(=O)c3nc(C)ccc3C2=O)cc1,-0.935% (active),21.6%,,-14.5% (active),7.29% (active),80.3%,50.8%,
N#Cc1c(-c2cccs2)cc(-c2cnccn2)nc1SCC(=O)N/N=C/c1ccc(Cl)cc1,93.8%,103%,93.1%,84.6%,57.8%,119%,96.5%,
CCCC/C(=C\c1ccc(O)c(O)c1)C(=O)NC(Cc1ccccc1)C(=O)C(=O)NCCc1ccc(OC)cc1 (configuration not stated),,94.3%,,95%,92.4%,102%,97.9%,
NC(N)=NS(=O)(=O)c1ccc(N=Nc2c(N)nn(-c3ccc([N+](=O)[O-])cc3[N+](=O)[O-])c2N)cc1,,103%,101%,96.2%,101%,,101%,123%
Cn1cc(-c2nnc(N)nc2-c2c[nH]c3ccc(F)cc23)c2cc(Br)ccc21,,3.84% (active),20.4%,12.3%,14.9%,53.6%,22.5%,11.1%
Cc1ccc2c(n1)C(=O)C(Cl)=C(Nc1ccc(C(F)(F)F)cc1)C2=O,,95.8%,-10.5% (active),-56.1% (active),1.42% (active),97.9%,98.2%,130%
COC(=O)[C@@H](Cc1c[nH]c2ccccc12)NC(=O)CCCCOc1cc(O)c2c(=O)cc(-c3ccccc3)oc2c1,,91.6%,95.8%,94.9%,92.1%,96.5%,95.3%,90.7%

SMILES,growth (T-47D breast),growth (MDA-MB-435 melanoma),growth (SW-620 colon),growth (MCF7 breast),growth (HCT-116 colon),growth (HCC-2998 colon),growth (KM12 colon),growth (BT-549 breast)
O=C(/C=C/c1cccc(F)c1)c1cccc(OCCCCOc2cccc(C(=O)/C=C/c3cccc(F)c3)c2)c1,,103%,98.1%,,72.8%,114%,110%,124%
Cc1ccc(-c2nc(SCC(=O)c3ccccc3)nc(Nc3ccc(S(N)(=O)=O)cc3)c2C#N)cc1,,47%,83.8%,,35.9%,106%,72.8%,73.8%
Cc1ccc2c(n1)C(=O)C(Cl)=C(Nc1cccc(C(=O)OC(C)(C)C)c1)C2=O,,97.9%,64.3%,,14%,113%,99.2%,102%
C#CCOc1ccccc1/C=N/Nc1nc(-c2ccc(Cl)cc2)cs1,,104%,93.4%,77.5%,90.7%,120%,91.4%,128%
CCNC(=O)Oc1ccc(/C(=C(/C)c2ccc(OC)cc2)c2ccc(OCCN3CCCCCC3)cc2)cc1,,43.7%,-25.9% (active),8.81% (active),13.4%,67.9%,39.6%,73.3%
COc1ccc2c(c1)c(/C=N/Nc1ccnc3cc(Cl)ccc13)cn2C,,-92.9% (active),-76.6% (active),-80.2% (active),-82.3% (active),-86.3% (active),-78.1% (active),-76.9% (active)
COc1cc(C(=O)c2cc(C(C)=O)c3c(C)cccn23)cc(OC)c1OC,,97.3%,104%,82.7%,95.1%,105%,96.5%,104%
N#Cc1c(-c2cccs2)cc(-c2cnccn2)nc1SCC(=O)N/N=C/c1cccs1,,51%,43.2%,32.1%,0.402% (active),43.1%,47.6%,42.5%
CSc1ccc(/C(=N/N=C(N)N)c2ccc(Cl)cc2)cc1,,-30.1% (active),2.54% (active),0.167% (active),-27.7% (active),-68.2% (active),5.79% (active),-37.3% (active)
CC(=C(c1ccc(OCCN(C)C)cc1)c1ccc(OCCN(C)C)cc1)c1ccc(Cl)cc1,,-82.8% (active),,-77.6% (active),-65.1% (active),,-65.2% (active),
C=C(C)[C@@H]1CC[C@]2(C(=O)O)CC[C@]3(C)[C@H](CC[C@@H]4[C@@]5(C)C/C(=C/c6ccccn6)C(=O)C(C)(C)[C@@H]5CC[C@]43C)[C@@H]12,,36.6%,27.9%,18.7%,13.5%,31.3%,30.6%,45.8%
O=C(COc1ccc(/C=C2\C(=O)Nc3ccc(F)cc32)cc1)Nc1ccccc1,,98.6%,103%,89.8%,69%,101%,97.8%,116%
O=C1[C@@H]2Cc3c([nH]c4ccccc34)[C@@H](c3ccc(Cl)cc3)N2C(=O)CN1C1CCN(Cc2c(F)cccc2F)CC1,,46.9%,48.6%,15.3%,17.8%,6.16% (active),35.1%,46.3%
COc1ccc(/C=N\NC(=O)c2cnn(CC(O)c3ccccc3)c2N)cc1OCc1ccc(Cl)cc1 (configuration not stated),,78.7%,64.5%,60.8%,49.4%,108%,75%,
Oc1ccc(-c2nc3ccc(/C(=N\N=C\c4ccc(Cl)cc4)c4ccccc4)cc3[nH]2)cc1,,84.4%,88.5%,53.1%,82.6%,91.9%,74%,
Cc1ccc(/C(N)=N/C(N)=N/c2nc3ccccc3s2)cc1,,103%,107%,74%,86%,,64.1%,102%
CCC(=C(c1ccc(OCCN2CCCCCC2)cc1)c1ccc(OCCN2CCCCCC2)cc1)c1ccc(Cl)cc1,,-85.8% (active),,-63.7% (active),-88.9% (active),-86% (active),4.43% (active),86.2%
Fc1cc(F)cc(NNC(=S)c2ccccc2)c1,,64%,58%,37.5%,20.9%,87%,49.1%,17.8%
